Measurements as given in PubChem BioAssay (NCATS).
Inconclusive results are not listed. The source made the active and inactive calls. The call rests on the fitted dose curve; in most records, active means well fitted curve in the direction sought with a large enough effect; inconclusive means small, poorly fitted or top-dose-only effect, or another doubt; inactive means no such curve, though single readings can be large; an effect the other way counts as inactive or inconclusive.

Legend:
C33A = assay: Primary qHTS to identify gynecologic anti-cancer compounds using libraries of approved drugs and bioactive compounds (AID 1345084); conditions: Gynecologic cancer cell panel viability, ATPlite luminescence, 48 h; series mostly up to 57.5 µM; further: nearly all actives have a fitted effect of over 55% in size
Outline: (§1)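 Cells, 1,000 per well, plated 16 h, then exposed 48 h at 37 C to compounds. Viability by ATPlite luminescence after 15 min at room temperature.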

CAOV3 = assay: as above; conditions: Gynecologic cancer cell panel viability, ATPlite luminescence, 48 h; series mostly up to 57.5 µM
Outline: as §1

CASKI = assay: as above; conditions: Gynecologic cancer cell panel viability, ATPlite luminescence, 48 h; series mostly up to 57.5 µM
Outline: as §1

Es-2 = assay: as above; conditions: Gynecologic cancer cell panel viability, ATPlite luminescence, 48 h; series mostly up to 57.5 µM
Outline: as §1

HeLa = assay: as above; conditions: Gynecologic cancer cell panel viability, ATPlite luminescence, 48 h; series mostly up to 57.5 µM
Outline: as §1

Hek293T = assay: as above; conditions: Gynecologic cancer cell panel viability, ATPlite luminescence, 48 h, control line for the selectivity index; series mostly up to 57.5 µM
Outline: as §1

JEG-3 = assay: as above; conditions: Gynecologic cancer cell panel viability, ATPlite luminescence, 48 h; series mostly up to 57.5 µM
Outline: as §1

OV90 = assay: as above; conditions: Gynecologic cancer cell panel viability, ATPlite luminescence, 48 h; series mostly up to 57.5 µM
Outline: as §1

PA-1 = assay: as above; conditions: Gynecologic cancer cell panel viability, ATPlite luminescence, 48 h; series mostly up to 57.5 µM
Outline: as §1

SKOV3 = assay: as above; conditions: Gynecologic cancer cell panel viability, ATPlite luminescence, 48 h; series mostly up to 57.5 µM
Outline: as §1

Tov-21-G = assay: as above; conditions: Gynecologic cancer cell panel viability, ATPlite luminescence, 48 h; series mostly up to 57.5 µM
Outline: as §1

Tov112D = assay: as above; conditions: Gynecologic cancer cell panel viability, ATPlite luminescence, 48 h; series mostly up to 57.5 µM
Outline: as §1

[1] = Drug repurposing screens with cells derived from glioblastoma tumor samples (AID 1345199); conditions: GBM patient neurospheres viability, ATP luminescence, 48 h; further: nearly all actives have a fitted effect of over 40% in size
Outline: (§2)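 Four patient lines of CD133+ GBM neurospheres were screened at several concentrations; hits were retested in those lines plus three slower-growing GBM lines, using 48-hour treatment and ATP-based viability.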

astro = assay: as above; conditions: viability, ATP luminescence, 48 h; series mostly up to 45.9 µM
Outline: as §2

[2] = at 45.9 µM (top of the series), tumour line B
[3] = at 45.9 µM (top of the series), tumour line D
[4] = at 46 µM (top of the series), tumour line A
[5] = at 46.1 µM (top of the series), tumour line C
On the % scale 0 is the no-effect control and ±100 the full control effect.

O=C(NCN1CCOCC1)c1cnccn1
inactive: outcome (C33A) | outcome (CAOV3) | outcome (CASKI) | outcome (Es-2) | outcome (HeLa) | outcome (Hek293T) | outcome (JEG-3) | Potency (OV90) | outcome (PA-1) | outcome (SKOV3) | outcome (Tov-21-G) | outcome (Tov112D) | activity, negative = cell killing [1, 2] -3.93% | activity, negative = cell killing [1, 3] -22.6% | activity, negative = cell killing [1, 4] -8.03% | activity, negative = cell killing [1, 5] -4.53% | outcome (astro)

O=C(O)c1ccc[n+]([O-])c1
inactive: outcome (C33A) | outcome (CAOV3) | outcome (CASKI) | outcome (Es-2) | outcome (HeLa) | outcome (Hek293T) | outcome (JEG-3) | Potency (OV90) | outcome (PA-1) | outcome (SKOV3) | outcome (Tov-21-G) | outcome (Tov112D) | activity, negative = cell killing [1, 2] -13.5% | activity, negative = cell killing [1, 3] 12.2% | activity, negative = cell killing [1, 4] -25.2% | activity, negative = cell killing [1, 5] -21.7% | outcome (astro)

NC(=O)CCCCC1CCSS1 (stereo unspecified)
inactive: outcome (C33A) | outcome (CAOV3) | outcome (CASKI) | outcome (Es-2) | outcome (HeLa) | outcome (Hek293T) | outcome (JEG-3) | Potency (OV90) | outcome (PA-1) | outcome (SKOV3) | outcome (Tov-21-G) | outcome (Tov112D) | activity, negative = cell killing [1, 2] -3.9% | activity, negative = cell killing [1, 3] 6.2% | activity, negative = cell killing [1, 4] -23.7% | activity, negative = cell killing [1, 5] 2.37% | outcome (astro)

Cn1c(=O)c2c(ncn2CCO)n(C)c1=O
inactive: outcome (C33A) | outcome (CAOV3) | outcome (CASKI) | outcome (Es-2) | outcome (HeLa) | outcome (Hek293T) | outcome (JEG-3) | Potency (OV90) | outcome (PA-1) | outcome (SKOV3) | outcome (Tov-21-G) | outcome (Tov112D) | activity, negative = cell killing [1, 2] -5.04% | activity, negative = cell killing [1, 3] -0.441% | activity, negative = cell killing [1, 4] -29% | activity, negative = cell killing [1, 5] -21.7% | outcome (astro)

CC(N)CCCC(C)(C)O (stereo unspecified)
inactive: outcome (C33A) | outcome (CAOV3) | outcome (CASKI) | outcome (Es-2) | outcome (HeLa) | outcome (Hek293T) | outcome (JEG-3) | Potency (OV90) | outcome (PA-1) | outcome (SKOV3) | outcome (Tov-21-G) | outcome (Tov112D) | activity, negative = cell killing [1, 2] -8.17% | activity, negative = cell killing [1, 3] -3.88% | activity, negative = cell killing [1, 4] -24.8% | activity, negative = cell killing [1, 5] -13.9% | outcome (astro)

CO[C@@]1(NC(=O)C(C(=O)O)c2ccc(O)cc2)C(=O)N2C(C(=O)O)=C(CSc3nnnn3C)CO[C@@H]21 (stereo partly specified)
inactive: outcome (C33A) | outcome (CAOV3) | outcome (CASKI) | outcome (Es-2) | outcome (HeLa) | outcome (Hek293T) | outcome (JEG-3) | Potency (OV90) | outcome (PA-1) | outcome (SKOV3) | outcome (Tov-21-G) | outcome (Tov112D) | activity, negative = cell killing ([1]; at 20 µM (top of the series), tumour line C) -17.7% | activity, negative = cell killing ([1]; at 21.2 µM (top of the series), tumour line B) -0.689% | activity, negative = cell killing ([1]; at 21.2 µM (top of the series), tumour line D) -3.96% | activity, negative = cell killing ([1]; at 21.3 µM (top of the series), tumour line A) -23.1% | outcome (astro)

Cc1c(I)c(=O)n(-c2ccccc2)n1C
inactive: outcome (C33A) | outcome (CAOV3) | outcome (CASKI) | outcome (Es-2) | outcome (HeLa) | outcome (Hek293T) | outcome (JEG-3) | Potency (OV90) | outcome (PA-1) | outcome (SKOV3) | outcome (Tov-21-G) | outcome (Tov112D) | activity, negative = cell killing [1, 2] -4.2% | activity, negative = cell killing [1, 3] -14% | activity, negative = cell killing [1, 4] -24.2% | activity, negative = cell killing [1, 5] 3.68% | outcome (astro)

CC1(C)S[C@@H]2[C@H](NC(=O)C(C(=O)O)c3ccccc3)C(=O)N2[C@H]1C(=O)O (stereo partly specified)
inactive: outcome (C33A) | outcome (CAOV3) | outcome (CASKI) | outcome (Es-2) | outcome (HeLa) | outcome (Hek293T) | outcome (JEG-3) | Potency (OV90) | outcome (PA-1) | outcome (SKOV3) | outcome (Tov-21-G) | outcome (Tov112D) | activity, negative = cell killing [1, 2] 2.69% | activity, negative = cell killing [1, 3] -6.27% | activity, negative = cell killing [1, 4] -8.84% | activity, negative = cell killing [1, 5] 7.57% | outcome (astro)

COc1ccc(C(=O)N2CCN(CC(=O)N3CCOCC3)CC2)cc1
inactive: outcome (C33A) | outcome (CAOV3) | outcome (CASKI) | outcome (Es-2) | outcome (HeLa) | outcome (Hek293T) | outcome (JEG-3) | Potency (OV90) | outcome (PA-1) | outcome (SKOV3) | outcome (Tov-21-G) | outcome (Tov112D) | activity, negative = cell killing [1, 2] -0.665% | activity, negative = cell killing [1, 3] -14.5% | activity, negative = cell killing [1, 4] -23.3% | activity, negative = cell killing [1, 5] -11.4% | outcome (astro)

O=C(Cn1ccnc1[N+](=O)[O-])NCc1ccccc1
inactive: outcome (C33A) | outcome (CAOV3) | outcome (CASKI) | outcome (Es-2) | outcome (HeLa) | outcome (Hek293T) | outcome (JEG-3) | Potency (OV90) | outcome (PA-1) | outcome (SKOV3) | outcome (Tov-21-G) | outcome (Tov112D) | activity, negative = cell killing [1, 2] 4.79% | activity, negative = cell killing [1, 3] 3.98% | activity, negative = cell killing [1, 4] -20.7% | activity, negative = cell killing [1, 5] -17.9% | outcome (astro)

O=C(O)c1ccc(OCCCOc2ccc(C(=O)O)cc2)cc1
inactive: outcome (C33A) | outcome (CAOV3) | outcome (CASKI) | outcome (Es-2) | outcome (HeLa) | outcome (Hek293T) | outcome (JEG-3) | Potency (OV90) | outcome (PA-1) | outcome (SKOV3) | outcome (Tov-21-G) | outcome (Tov112D) | activity, negative = cell killing [1, 2] -4.79% | activity, negative = cell killing [1, 3] -29% | activity, negative = cell killing [1, 4] -33.4% | activity, negative = cell killing [1, 5] -12% | outcome (astro)

CN1C[C@@H]2C[C@H]1CN2c1cc2c(cc1F)c(=O)c(C(=O)O)cn2C1CC1
inactive: outcome (C33A) | outcome (CAOV3) | outcome (CASKI) | outcome (Es-2) | outcome (HeLa) | outcome (Hek293T) | outcome (JEG-3) | Potency (OV90) | outcome (PA-1) | outcome (SKOV3) | outcome (Tov-21-G) | outcome (Tov112D) | activity, negative = cell killing [1, 2] 4.99% | activity, negative = cell killing [1, 3] -9.88% | activity, negative = cell killing [1, 4] -19.7% | activity, negative = cell killing [1, 5] 3.73% | outcome (astro)

CN(C(=O)c1c(O)c2ccccc2n(C)c1=O)c1ccccc1
inactive: outcome (C33A) | outcome (CAOV3) | outcome (CASKI) | outcome (Es-2) | outcome (HeLa) | outcome (Hek293T) | outcome (JEG-3) | Potency (OV90) | outcome (PA-1) | outcome (SKOV3) | outcome (Tov-21-G) | outcome (Tov112D) | activity, negative = cell killing [1, 2] -5.78% | activity, negative = cell killing [1, 3] -11.8% | activity, negative = cell killing [1, 4] -31.5% | activity, negative = cell killing [1, 5] -28.1% | outcome (astro)
